# Records with an inconclusive call do not appear. Where a call stands in place of a potency, no number is given. Activity calls are given as the source filed them. The call rests on the fitted dose curve; in most records, active means well fitted cell-killing curve with a large enough effect; inconclusive means small, poorly fitted or top-dose-only effect, or effect the other way; inactive means no such curve, though single readings can be large or run the other way.
# Experiments:
# [1] = Viability qHTS for spleen associated tyrosine kinase inhibitor (SYKi) naive MV4-11 cells (AID 1963823); further: nearly all actives have a fitted effect of over 40% in size
# Summary of the method: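 Seeding of 500 SYKi-naive MV4-11 cells per well onto pre-dispensed compounds preceded a 72 hr incubation at 37 C. Luminescent CellTiter-Glo signal, read after 10 min at room temperature, reflected viable cells.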
# [2] = Viability qHTS for spleen associated tyrosine kinase inhibitor (SYKi) drug resistant MV4-11 cells (AID 1963824); further: nearly all actives have a fitted effect of over 35% in size
# Summary of the method: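 SYK inhibitor-resistant MV4-11 AML cells, 500 per well, added to predispensed compounds and incubated 72 hr at 37 C, 5% CO2. Viability measured by CellTiter-Glo luminescence after 10 min at room temperature.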
# Potency means the concentration at half of the fitted maximal effect.
SMILES,Potency [1],Potency [2]
CNC(=O)c1cc(Oc2ccc(NC(=O)c3cccc(C(F)(F)F)c3)cc2)ccn1,11.6 µM (active),11.6 µM (active)
COc1cc(C2Oc3c(OC)cc(/C=C/C(=O)OC4CC(O)(C(=O)O)CC(O)C4O)cc3C2CO)ccc1O (stereo unspecified),inactive,inactive
CNCc1cc(-c2ccccc2F)n(S(=O)(=O)c2cccnc2)c1,inactive,13 µM (active)
O=S(=O)(NC1CCNCC1)c1cc(S(=O)(=O)c2ccccc2)ccc1C(F)(F)F,inactive,inactive
CC(C)C1NC(=O)CNC(=O)C2CCCN2C(=O)C(Cc2c[nH]c3ccccc23)NC(=O)CNC(=O)C(C(O)c2ccc(O)cc2)NC(=O)CNC1=O (stereo unspecified),inactive,inactive
C[C@@H]1O[C@@H](O[C@H]2[C@@H]3C=CO[C@@H](O[C@@H]4O[C@H](CO)[C@@H](O)[C@H](O)[C@H]4O)[C@@H]3[C@@]3(CO)O[C@@H]23)[C@H](O)[C@H](OC(=O)/C=C/c2ccc(O)cc2)[C@H]1OC(=O)/C=C/c1ccc(O)cc1,inactive,inactive
CC(C)C1(O[C@@H]2O[C@H](CO)[C@@H](O)[C@H](O)[C@H]2O)CC=C(CO)CC1 (stereo partly specified),inactive,inactive
O=C1NC(=O)[C@@H](c2cn3c4c(cccc24)CCC3)[C@@H]1c1c[nH]c2ccccc12,1.18 µM (active),1.32 µM (active)

# From PubChem BioAssay (NCATS)
